Sampled rows, rich in hits. Any-hit rate of the full collection: about 11%.
G9a block – inhibitors of human histone lysine methyltransferase G9a. G9a H3K9 monomethylation, AlphaScreen, 2 h. Potency, µM (series often up to 102 µM), without a hit: at the top dose activity, negative = inhibition, most hits filed as inhibitors. actives 8.8% (n = 350,000); further: on the % scale 0 is the no-effect control and ±100 the full control effect; nearly all actives have a fitted effect of over 75% in size
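Signal arises when biotinylated H3K9 peptide, once monomethylated, bridges streptavidin donor and antibody-captured acceptor beads. Enzyme at 20 nM was preincubated 15 min with test compounds; peptide 500 nM and SAM 20 uM then reacted for 2 h.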
JMJD2A Tudor inh – JMJD2A Tudor domain (human) inhibition; AID 504339; Potency, µM (doses to about 114 µM), for the others: at the top dose activity change, negative = inhibition, usual class: inhibitors; AlphaScreen JMJD2A-Tudor / H3K4me3 peptide binding; actives 4.4% (n = 390,000); further: on the % scale 0 is the no-effect control and ±100 the full control effect; nearly all actives have a fitted effect of over 50% in size
L3MBTL1 block – L3MBTL1 (human) inhibition; Potency, µM (series often up to 57.1 µM), for inactives: at the top dose activity, negative = inhibition, most hits filed as inhibitors; AlphaScreen L3MBTL1–H3K9me1 peptide binding; actives 0.66% (n = 230,000); AID 485360; Q9Y468; further: on the % scale 0 is the no-effect control and ±100 the full control effect; nearly all actives have a fitted effect of over 60% in size
Target sequence (Q9Y468 whole entry, looked up): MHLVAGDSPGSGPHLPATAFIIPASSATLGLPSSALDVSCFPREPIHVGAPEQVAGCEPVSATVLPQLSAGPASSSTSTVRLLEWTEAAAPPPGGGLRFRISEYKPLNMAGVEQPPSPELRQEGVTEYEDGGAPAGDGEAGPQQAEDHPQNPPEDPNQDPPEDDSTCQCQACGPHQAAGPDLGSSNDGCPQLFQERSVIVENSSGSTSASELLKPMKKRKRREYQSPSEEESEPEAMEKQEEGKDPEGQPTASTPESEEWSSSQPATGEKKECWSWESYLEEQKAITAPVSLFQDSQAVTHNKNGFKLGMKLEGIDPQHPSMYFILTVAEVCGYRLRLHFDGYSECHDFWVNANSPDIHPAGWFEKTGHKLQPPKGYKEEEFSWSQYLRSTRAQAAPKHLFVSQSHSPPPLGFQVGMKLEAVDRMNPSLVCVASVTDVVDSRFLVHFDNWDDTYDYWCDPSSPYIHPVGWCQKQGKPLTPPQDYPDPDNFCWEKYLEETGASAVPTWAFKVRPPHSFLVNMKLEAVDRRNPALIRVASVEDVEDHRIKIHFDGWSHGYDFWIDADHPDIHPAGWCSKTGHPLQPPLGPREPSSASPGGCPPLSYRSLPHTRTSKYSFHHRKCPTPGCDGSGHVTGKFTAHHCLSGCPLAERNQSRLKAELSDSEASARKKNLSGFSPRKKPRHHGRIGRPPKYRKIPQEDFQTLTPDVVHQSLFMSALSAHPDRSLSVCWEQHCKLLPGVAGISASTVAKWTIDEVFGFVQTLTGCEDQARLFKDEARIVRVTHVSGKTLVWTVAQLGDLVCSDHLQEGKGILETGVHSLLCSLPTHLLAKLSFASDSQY
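AlphaScreen assay: L3MBTL1 (50 nM final) was preincubated 30 min at room temperature with biotinylated H3(1-15)K9me1 peptide (75 nM final), then 30 min with library compounds; streptavidin donor and nickel chelate acceptor beads (10 ug/mL final) added, 30 min dark.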
HP1b chromo inh – blocks HP1-beta chromodomain binding to methylated histone tails | P83916 | AlphaScreen HP1-beta / biotin-H3K9me3 peptide binding | Potency, µM (doses to about 114 µM), inactives show at the highest dose activity change, negative = inhibition, actives largely listed as inhibitors | actives 0.56% (n = 390,000) | AID 540317; further: nearly all actives have a fitted effect of over 70% in size
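Compound inhibition of the preformed complex between 50 nM HP1-beta and 50 nM biotinylated H3K9me3 peptide was read by AlphaScreen. Buffer was PBS pH 7.4 with 0.01% Tween-20. Incubations ran 30 min at room temperature, with 10 ug/mL donor/acceptor beads.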
BAZ2B inh – blocks human BAZ2B; Q9UIF8; AlphaScreen BAZ2B-H3K14Ac peptide displacement; Potency, µM (series often up to 114 µM), inactives show top-dose activity change, negative = inhibition, hits mostly inhibitors; actives 4.4% (n = 360,000); AID 504333; further: on the % scale 0 is the no-effect control and ±100 the full control effect; nearly all actives have a fitted effect of over 60% in size
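AlphaScreen displacement of biotin-H3(5-23)K14Ac peptide (50 nM final) from BAZ2B (50 nM final) in PBS pH 7.4, 0.01% Tween-20; complex preformed 30 min RT, then compounds (top 110 uM) 30 min RT, beads 20 min dark.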
Numbers without * were called inactive; ? = inconclusive; . = no result given; ! = a repeat was not active; [ ] = remark or other dose. The call rests on the fitted dose curve; in most records, active means well fitted inhibition curve with a large enough effect; inconclusive means small, poorly fitted or top-dose-only effect; inactive means no such curve, though single readings can be large or run the other way. Potency means the concentration at half of the fitted maximal effect.

SMILES	G9a block	JMJD2A Tudor inh	L3MBTL1 block	HP1b chromo inh	BAZ2B inh
O=C(Nc1nccs1)C1CCCN1S(=O)(=O)c1ccc(F)cc1 (stereo not given)	-26.3%[59 µM]	-11.9%	?	13.6%	-3.2%
Cc1onc(-c2ccccc2)c1-c1ccc(S(N)(=O)=O)cc1	-27.5%[2.33 µM]	-2.1%	.	54.1%	-4.2%
CC(=O)Oc1ccc(N(C(C)=O)S(=O)(=O)c2cccs2)c2ccccc12	12.6µM*	-13.9%	.	2.1%	-24.4%
COc1ccc2c(c1)c(=O)oc1c(C)c(OCC(=O)N3CCc4ccccc4C3)ccc12	.	-17.1%	-4.3%	20.2%	-10.2%
CN(C(=O)c1ccccn1)c1nnc(-c2cnccn2)s1	44.7µM*	-3.8%	-2.2%	3.5%	79.4µM*
CC(C)Oc1ccc(CCc2n[nH]c(=S)n2-c2ccccc2)cc1	2.51µM*	-33.1%	-6.3%	-9.2%	-23.3%
COc1ccc(CCNCC(=O)Nc2c(C)cc(C)cc2C)cc1OC	.	-8.6%	1.5%	86.6%	6.3%
c1ccc(Nc2nc(-c3cccnc3)cs2)nc1	-27.3%[0.0925 µM]	-13.7%	-4.4%	13.2%	-3.1%
Cc1ccccc1NC(=S)N(Cc1ccccn1)Cc1ccccc1Cl	3.5%	-6.3%	6.4%	47.0%	-23.5%
Cc1ccc2cc(/C=C(\C#N)C(N)=O)c(N3CCCCC3)nc2c1	23.5%[59 µM]	-1.3%	-7.1%	44.8%	-4.7%
c1cn(CCCNC2CCCCCCC2)cn1	.	39.8µM*	.	?	.
Cn1ncc(S(=O)(=O)Cc2ccccc2)c(Br)c1=O	1.5µM*	.	.	.	.
CCCc1cc(=O)oc2cc(OC(C)C(=O)NC3CC(C)(C)NC(C)(C)C3)ccc12 (stereo not given)	7.08µM*	-12.8%	.	35.5%	-1.7%
N#Cc1c(Nc2ccccc2)s[nH]c1=O	12.6µM*	-30.2%	.	19.2%	1.3%
CSc1ncc(Cl)c(C(=O)N(Cc2ccc(C(C)C)cc2)C2CCS(=O)(=O)C2)n1 (stereo not given)	-24.0%[59 µM]	-25.7%	.	14.6%	-10.4%
CCOC(=O)C(=CNc1ccc(Oc2cncc(Cl)c2)nc1)C(=O)OCC	7.3%	7.9%	4.5%	28.1%	-8.4%
C(=N/Nc1nccs1)/c1cccnc1	-37.2%	-27.3%	.	27.9%	.
CCn1c(SCC(=O)c2ccccc2)nnc1-c1cccnc1	-8.0%	-12.8%	-2.6%	23.5%	-17.0%
CC(=O)CC1OC(=O)C(Br)=C1NCc1ccccc1 (stereo not given)	35.5µM*	-19.0%	-7.2%	-22.4%	-1.9%
Cc1ccc(S(=O)(=O)c2nc(S(C)(=O)=O)sc2N2CCC(C)CC2)cc1	35.5µM*	-35.8%	.	9.3%	-16.1%
CCCCCn1c(=O)[nH]c2cc(C(=O)N3CCN(c4cccc(Cl)c4)CC3)ccc2c1=O	-2.9%[59 µM]	-2.4%	.	20.9%	-0.6%
CCCCN(C(=O)CSc1nnc(-c2ccccc2)n1C)c1c(N)n(Cc2ccccc2)c(=O)[nH]c1=O	10µM*	-12.0%	7.2%	19.8%	1.0%
CCN(CC)CCc1nc(-c2ccccc2)no1	12.6µM*!	39.8µM*	-2.9%	13.5%	-4.3%
COc1ccc2oc(=N)c(C(=O)NCc3ccccc3)cc2c1	35.5µM*	-13.8%	5.7%	1.5%	-4.4%

Screening data: PubChem BioAssay, National Center for Advancing Translational Sciences (NCATS)
